The full list was thinned out, with hits kept by preference.
Tg IFNy HTS = T. gondii growth inhibition under IFN-gamma; Toxoplasma gondii growth in IFN-gamma-treated host cells; hits give low values; activity change, negative = inhibition, % (test concentration not listed); hit rate 3.8% among 69,000; AID 1259416; in the data active means activity change below about -70%, passing the limit was not always enough;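 further: host cells are HeLa cells infected with Toxoplasma gondii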
* hit, by the source's call; i = inactive; ! = not active in a repeat.

SMILES | Tg IFNy HTS
Cc1cccc(OC(C)c2nnc(NC(=O)c3ccc(C)n(C)c3=O)s2)c1C (stereo not given) | -60
CCOC(=O)C1CCN(C(=O)c2ccc(-c3csc(C4CC4)n3)cc2)CC1 | 160
COc1ccc(C)cc1S(=O)(=O)Nc1ccc2c(c1)nc(C)n2CCO | 46
C=CCNC(=O)c1ccc(-c2cnc3ccccc3c2)o1 | -82*
Cc1c(C(=O)N2CCC(C)CC2)oc2ccc3c(c12)C(O)CC1(CCCCC1)O3 (stereo not given) | -100*
CC(C)CN1C(=O)CCc2cc(NS(=O)(=O)c3ccc(F)cc3F)ccc21 | -4
CNCC(O)Cn1c(C)c(C)c2ccccc21 (stereo not given) | -3
O=C(Nc1ccc(F)cc1)N1CC[C@H]2CC[C@@H](C1)N2 | 1
Cc1nc(-c2ccc(Cl)cc2)sc1CCNC(=O)COc1ccccc1 | 44
C[C@@H]1CN([C@@H](C)CO)C(=O)c2cccc(NC(=O)Nc3ccc(F)cc3)c2O[C@@H]1CN(C)S(=O)(=O)c1ccc(Cl)cc1 | -17
CCS(=O)(=O)N1CCCn2c(nnc2Cn2cccn2)C1 | 60
O=C(NCC1(N2CCCCC2)CCCCC1)c1ccccc1Cn1cccn1 | -31
CN1C(=O)N(CCCc2ccncc2)C(=O)C12CCN(CC1=CC[C@H]3C[C@@H]1C3(C)C)CC2 | 8
CCSc1nc(Cl)c2ccccc2n1 | -4
Cc1c(CN(C)c2ccc(-c3nccn3C)nn2)[nH]c2ccccc12 | -96*
CCCNC(=O)c1cc(-c2cnc(-c3cccnc3)nc2)cn1C | -91*
Cc1cc(C)c(CN(C)Cc2nc(C)no2)c(-n2cccn2)c1 | 3
O=C(NC1CCNCC1)c1[nH]ncc1NC(=O)c1c(Cl)cccc1Cl | -72*
COCC(=O)N1CCc2c([nH]c3ccccc23)C1c1ccc(C)cc1 (stereo not given) | 272
COCCN1Cc2ccccc2C2(CCN(C(=O)c3ccnnc3)CC2)C1 | -1
OCCCc1nncn1-c1ccc(Cl)cc1 | 3
Cn1cc(C(=O)Nc2cccc(C(=O)O)c2)cn1 | 22
CCOC(=O)N1CCC2(CC1)N=C(c1ccccc1O)CC(c1cc(Cl)ccc1O)N2 (stereo not given) | -36
COc1cccc(COC2CN(CC(C)C)C(=O)CN(C(=O)c3ccc(C#CC(C)(C)O)o3)C2)c1 (stereo not given) | -7
Cc1cc(C)nc(Oc2ccccc2F)n1 | -7
SMILES | Tg IFNy HTS
O=S(=O)(c1ccc(F)cc1)N1CCCn2cnc(CN3CCCC3)c2C1 | -32
CCC(=O)N1c2ccccc2-n2cccc2C12CCNCC2 | 336
Cc1cc(C)c(Cn2nc(C(C)(C)C)cc2C(=O)Nc2ccc3c(c2)OCO3)c(C)c1 | -99*
CCOc1ccc(-c2nc3c(s2)CN(S(=O)(=O)c2ccc(F)cc2F)CC3)cc1 | 92
Cc1ccc(N2CC3(CCN(C(=O)C4(C#N)CC4)C3)CC2=O)s1 (stereo not given) | -10
Cc1cnc(C)c(N2CCN(Cc3c(CO)cnc(C)c3O)CC2)n1 | -4
O=C(NCCc1csc(-c2cccc(F)c2)n1)C(=O)Nc1ccc(F)cc1 | -37
COC(=O)c1cnc(SCC(=O)Nc2cccc(Cl)c2)n1C | 34
COCCN1CC2(CCN(C(=O)c3cncnc3)CC2)CC1=O | 8
CCCC(=O)N1CCc2c([nH]c3ccccc23)C1c1ccc(SC)cc1 (stereo not given) | -24
O=c1[nH]cnc2c1CCN(S(=O)(=O)c1cc3ccccc3o1)C2 | 9
Cc1ccc(CNC(=O)Cn2ncc3c(N4CCCCC4)ncnc32)cc1 | -103*
Cc1nc(-c2ccccc2)sc1CCNC(=O)c1ccc(Cl)cc1 | i
CO[C@@H]1CCN(C(=O)c2ccc[nH]2)[C@H]1Cc1cccnc1 | -42
CN(C)C(=O)N1CCN(c2ccc3ccc(C(=O)NCCc4ccccc4)cn23)CC1 | -3
O=C(N[C@H]1CCCNC1)c1cn(C/C=C/c2ccccc2)nn1 | -6
CCCCN(CCCC)c1ncnc2c1sc1nc3c(cc12)COC(C)(C)C3 | -103*
CO[C@@H]1CN(C)C(=O)c2cc(NC(=O)C3CC3)ccc2OC[C@H](C)N(Cc2cc(F)ccc2F)C[C@@H]1C | -59
O=C(Cn1ncc2c(N3CCCC3)ncnc21)NCc1ccc(Br)cc1 | 61
CCN1CCCC1CNC(=O)C1CCN(Cc2cc3ccccc3n2Cc2ccc(F)cc2)CC1 (stereo not given) | -38
CC12CCC3c4ccc(O)cc4C=CC3C1CCC2=O (stereo not given) | -88*
O=C1CCc2cc(S(=O)(=O)Nc3ccc(Cl)cc3)cc3c2N1CC3 | -17
CN1CCN(c2ccc3ccc(C(=O)Nc4cccc(F)c4)cn23)CC1 | -1
CC1CCN(C(c2ccc(Cl)cc2)c2nnnn2Cc2ccc(F)cc2)CC1 (stereo not given) | -43
NC(=O)c1cncc(N2CCC(CO)(Cc3ccccc3)CC2)n1 | -32
SMILES | Tg IFNy HTS
O=C(NCc1ccco1)c1c(O)c2cccnc2n(-c2cccc(F)c2)c1=O | 183
O=C(NCc1ccccc1)N1CCC2(CC1)Nc1cc(F)ccc1-n1cccc12 | 146
Fc1cccc(CN(CCCn2ccnc2)Cc2cnc(N3CCCCC3)nc2)c1 | -36
CCOc1ccccc1CNC(=O)c1nc(N2CCOCC2)c2ccccc2n1 | -66
CC(=O)NC1=NN(C(C)=O)C(C)(c2ccccc2)S1 (stereo not given) | -77*!
Cc1c(NC(=O)Cc2ccccc2)c(=O)n(-c2ccccc2)n1C | 6
Nc1ncnc(SCc2c(Cl)cccc2Cl)n1 | -81*
COc1ccc(-c2nc3c(s2)CN(S(=O)(=O)c2ccc(C)cc2)CC3)cc1OC | -87*
O=C(O)c1ccc(NS(=O)(=O)c2cccc(C(=O)O)c2)cc1 | -4
COc1ccccc1N(Cc1nc(-c2ccccc2)oc1C)S(=O)(=O)c1ccccc1C | -26
CC(=O)N1CCn2c(COCc3ccccn3)cnc2C1C (stereo not given) | 0
COc1ccc(C2CC(=O)Nc3cc(O)c(C)cc32)cc1Cn1cccn1 (stereo not given) | 2
CC(C)NC(=O)N1Cc2cc(C(=O)NC3Cc4ccccc4C3)nc(-c3cccc(-c4cccnc4)c3)c2[C@H]1CCO | -57
COc1ccccc1N1CCN(C(=O)c2cc(C(C)(C)C)oc2C)CC1 | -108*
CCc1ccc2oc(=O)cc(CN(C)CC(C)N3CCOCC3)c2c1 (stereo not given) | -1
Cc1ccc(-c2ncc(CN3CCC(O)(c4ccc(C)cc4)C3)cn2)cc1 (stereo not given) | 16
Cc1ccc2c(c1C)-n1cccc1C1(CCN(C(=O)CC3CCCCC3)CC1)N2 | 27
CC(c1cc2ccccc2[nH]1)N(C)C(=O)c1cc2n(n1)CCN(C)C2 (stereo not given) | 6
COc1ccc(S(=O)(=O)Nc2ccc3c(c2)C(=O)N([C@H](C)CO)C[C@H](C)[C@@H](CN(C)Cc2ccc(C(F)(F)F)cc2)OCCCC[C@H](C)O3)cc1 | 6
CC(=O)OCC(=O)c1ccc(Br)cc1 | 87
CCC(=O)Nc1ccccc1-c1cc(OC)ccc1OC | -10
Cc1cc(C)c2cc(C(=O)Nc3ccc(OC(F)(F)F)cc3)[nH]c2c1 | 39
COc1ccc2c3c([nH]c2c1)[C@@H](CO)N(S(C)(=O)=O)CC31CCN(CC2CCCC2)CC1 | -107*
COc1ccccc1-n1c(=O)n(Cc2nc(-c3ccc(Cl)cc3)oc2C)c(=O)c2cccnc21 | 39
CN1CC2(CCCN(C(=O)CCc3csc(N)n3)CC2)OC1=O (stereo not given) | 7
SMILES | Tg IFNy HTS
O=C(c1cnc[nH]1)N1CCC2(CC(Oc3cccnc3)CO2)C1 (stereo not given) | 2
CC(C)n1nc(CNc2ncccn2)c2c1CN(C(=O)N(C)C)CC2 | -76*
COc1cc(C(=O)N2CCN3C(=O)CN(C)C(=O)C3C2)c2ccccc2n1 (stereo not given) | -5
Cc1nc2ccccc2n1Cc1ccccc1 | -58
CN(Cc1ccccn1)C(=O)C1=NOC2(CCN(S(=O)(=O)c3ccc(F)cc3)C2)C1 (stereo not given) | -80*
Cc1cc(C)nc(N2CCC(n3nc(C)cc3C)CC2)n1 | 12
COc1cccc(OC[C@@H]2C3CCC(C3)N2C(=O)Cc2nonc2C)c1 (stereo not given in full) | 30

Source: PubChem (Broad Institute)
